In PubChem BioAssay (NCI):
Compounds without any hit were thinned out: in the full panel of roughly 79,000, 15% have a hit. Activity calls are given as the source filed them. Cut-off read from the data, not from the text of the source: active = growth inhibition above about 70%; inactive = the rest.

Key:
[1] = NCI Yeast Anticancer Drug Screen. Data for the rad52 strain (AID 147);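 note: 0% = growth of vehicle-treated control cultures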; conditions: S. cerevisiae rad52 mutant growth inhibition, stronger effect = higher value
Method in brief: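 Vehicle-treated cultures served as the reference for growth inhibition of compound-exposed yeast bearing a DNA repair mutation.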

[2] = NCI Yeast Anticancer Drug Screen. Data for the wt1 strain (AID 149);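 note: 0% = growth of vehicle-treated wt1 cultures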; conditions: S. cerevisiae wt1 strain (SPY 50644) growth inhibition, stronger effect = higher value
Method in brief: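 Vehicle-normalised growth inhibition; strain wt1; compound exposure.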

[3] = NCI Yeast Anticancer Drug Screen. Data for the rad50EPP+ strain (AID 151);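 note: 0% = growth of vehicle-treated control cultures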; conditions: S. cerevisiae rad50 mutant strain, stronger effect = higher value
Method in brief: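 In this screen, rad50EPP+ yeast were exposed to compounds. Growth inhibition was scored against vehicle-treated controls.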

[4] = NCI Yeast Anticancer Drug Screen. Data for the mgt1 strain (AID 153); conditions: S. cerevisiae mgt1 mutant growth inhibition, stronger effect = higher value
Method in brief: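 mgt1 strain exposed; growth vs vehicle control recorded as inhibition.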

[5] = NCI Yeast Anticancer Drug Screen. Data for the rad50 strain (AID 155);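 note: 0% = growth of vehicle-only cultures of the same strain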; conditions: S. cerevisiae rad50 strain growth inhibition, stronger effect = higher value
Method in brief: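 A DNA repair-deficient yeast mutant serves as the test organism; compound-induced growth inhibition is calculated against vehicle-treated cells.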

[6] = NCI Yeast Anticancer Drug Screen. Data for the mec2-1 strain (AID 157); conditions: S. cerevisiae mec2-1 strain, stronger effect = higher value
Method in brief: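 Vehicle-treated cultures served as reference for growth inhibition of compound-exposed mec2-1 yeast.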

[7] = NCI Yeast Anticancer Drug Screen. Data for the rad14 strain (AID 159);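 note: 0% = growth of vehicle-treated control cultures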; conditions: S. cerevisiae rad14 strain growth inhibition, stronger effect = higher value
Method in brief: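 Vehicle-treated cultures served as the baseline for growth inhibition of a DNA repair-mutant yeast strain exposed to each compound.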

[8] = NCI Yeast Anticancer Drug Screen. Data for the sgs1 mgt1 strain (AID 161);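 note: 0% = growth of cultures given vehicle only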; conditions: S. cerevisiae sgs1 mgt1 strain, stronger effect = higher value
Method in brief: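 Read-out: growth inhibition vs vehicle controls. Cells: mutant yeast strain deficient in DNA damage repair.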

[9] = NCI Yeast Anticancer Drug Screen. Data for the CLN2oe strain (AID 163);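 note: 0% = growth of vehicle-only control cultures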; conditions: S. cerevisiae CLN2oe strain, stronger effect = higher value
Method in brief: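 Inhibition relative to vehicle-treated yeast is reported. Cells: strain with genetic alteration in cell-cycle control, grown with compound.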

[10] = NCI Yeast Anticancer Drug Screen. Data for the cln2 rad14 strain (AID 165);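 note: 0% = growth equal to vehicle treated cultures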; conditions: S. cerevisiae cln2 rad14 strain, stronger effect = higher value
Method in brief: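 Each compound was tested on cln2 rad14 yeast. Inhibition of growth was calculated against vehicle-exposed controls.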

[11] = NCI Yeast Anticancer Drug Screen. Data for the bub3 strain (AID 167); conditions: S. cerevisiae bub3 mutant strain, stronger effect = higher value
Method in brief: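 Inhibition values come from growth of compound-treated mutant yeast normalised to vehicle-treated controls.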

[12] = NCI Yeast Anticancer Drug Screen. Data for the wt2 strain (AID 169);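 note: 0% = growth of vehicle-treated yeast cultures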; conditions: S. cerevisiae wt2 strain growth inhibition, stronger effect = higher value
Method in brief: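 Inhibition of yeast growth was determined after compound treatment, normalised to controls receiving only vehicle.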

[13] = NCI Yeast Anticancer Drug Screen. Data for the mlh1 strain (AID 171);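 note: 0% = growth of vehicle-treated control cultures of the same strain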; conditions: S. cerevisiae mlh1 strain growth inhibition, stronger effect = higher value
Method in brief: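 Vehicle-normalised growth inhibition of a repair- or checkpoint-altered yeast strain following compound treatment.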

[14] = NCI Yeast Anticancer Drug Screen. Data for the mlh1 rad18 strain (AID 175); conditions: S. cerevisiae mlh1 rad18 strain growth inhibition, stronger effect = higher value
Method in brief: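 Vehicle-treated cultures served as the reference for growth inhibition in a yeast strain carrying DNA damage repair alterations exposed to each compound.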

[15] = NCI Yeast Anticancer Drug Screen. Data for the rad18 strain (AID 177); conditions: S. cerevisiae rad18 mutant growth inhibition, stronger effect = higher value
Method in brief: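 Test articles were incubated with altered yeast defective in DNA damage repair. Results are given as inhibition of growth versus vehicle.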

[16] = at 5.0 µM (retest, dose inferred, filed as 0.5)
[17] = at 50.0 µM (retest, dose inferred, filed as 5.0)

Measured: growth inhibition

Clc1nc(Cl)nc(Nc2cccc3ccccc23)n1
active: [1]; at 33.0 µM 93% | [1]; at 100.0 µM 98% | [2]; at 33.0 µM 88% | [2]; at 100.0 µM 98% | [3]; at 33.0 µM 85% | [3]; at 100.0 µM 95% | [4]; at 33.0 µM 95% | [4]; at 100.0 µM 98% | [5]; at 33.0 µM 93% | [5]; [17] 92% | [5]; at 50.0 µM 86.9% | [5]; at 100.0 µM 97% | [6]; at 33.0 µM 97% | [6]; [17] 96% | [6]; at 50.0 µM 90% | [6]; at 100.0 µM 98% | [7]; at 33.0 µM 95% | [7]; at 100.0 µM 98% | [8]; at 50.0 µM 86.7% | [9]; at 33.0 µM 94% | [9]; at 100.0 µM 99% | [10]; [17] 95% | [10]; at 50.0 µM 71.4% | [11]; at 11.0 µM 80% | [11]; at 33.0 µM 96% | [11]; [17] 97% | [11]; at 50.0 µM 86.2% | [11]; at 100.0 µM 99% | [12]; at 33.0 µM 93% | [12]; at 100.0 µM 98% | [13]; at 11.0 µM 85% | [13]; at 33.0 µM 97% | [13]; at 100.0 µM 98% | [14]; [17] 94% | [14]; at 50.0 µM 80.3% | [15]; at 33.0 µM 91% | [15]; at 100.0 µM 98%
inactive: [1]; at 1.2 µM 13% | [1]; at 3.7 µM 32% | [1]; at 11.0 µM 64% | [2]; at 1.2 µM 6% | [2]; at 3.7 µM 14% | [2]; at 11.0 µM 36% | [3]; at 1.2 µM 21% | [3]; at 3.7 µM 50% | [3]; at 11.0 µM 49% | [4]; at 1.2 µM 18% | [4]; at 3.7 µM 26% | [4]; at 11.0 µM 54% | [5]; at 1.2 µM 4% | [5]; at 3.7 µM 21% | [5]; [16] 29% | [5]; at 11.0 µM 52% | [6]; at 1.2 µM 23% | [6]; at 3.7 µM 42% | [6]; [16] 10% | [6]; at 11.0 µM 58% | [7]; at 1.2 µM -4% | [7]; at 3.7 µM 15% | [7]; at 11.0 µM 48% | [8]; [16] 19% | [8]; [17] 39% | [9]; at 1.2 µM 26% | [9]; at 3.7 µM 31% | [9]; at 11.0 µM 51% | [10]; [16] 44% | [11]; at 1.2 µM 33% | [11]; at 3.7 µM 45% | [11]; [16] 64% | [12]; at 1.2 µM -12% | [12]; at 3.7 µM 15% | [12]; at 11.0 µM 51% | [13]; at 1.2 µM 27% | [13]; at 3.7 µM 51% | [14]; [16] 69% | [15]; at 1.2 µM 11% | [15]; at 3.7 µM 14% | [15]; at 11.0 µM 50%
